# Data from PMC11006913.
# Positions count from the first letter of the chain named.
# Columns and labels:
# Assay in all cases: PBM; 200 nM protein, PBS
# Details in all cases: dsDNA, one strand shown
# [1] = molecular target: T1, VENTX (Homo sapiens, UniProt O95231 78-163, R121Q)
# T1 sequence: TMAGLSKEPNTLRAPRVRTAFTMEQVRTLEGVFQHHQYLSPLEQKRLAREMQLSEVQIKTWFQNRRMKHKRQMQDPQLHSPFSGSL
# [2] = molecular target: T2, VENTX (Homo sapiens, UniProt O95231 78-163)
# T2 sequence: T1 sequence with Q44R
# [3] = molecular target: T3, VENTX (Homo sapiens, UniProt O95231 78-163, Y115F)
# T3 sequence: T1 sequence with Y38F, Q44R
Sequence,binding signal [1],binding signal [2],binding signal [3]
CGCTAGGC,"8.19 upbm affinity estimate (log intensity, higher = more binding, comparable within an allelic series)","8.31 upbm affinity estimate (log intensity, higher = more binding, comparable within an allelic series)","8.19 upbm affinity estimate (log intensity, higher = more binding, comparable within an allelic series)"
CGATTAGC,"11.7 upbm affinity estimate (log intensity, higher = more binding, comparable within an allelic series)","12.8 upbm affinity estimate (log intensity, higher = more binding, comparable within an allelic series)","11.6 upbm affinity estimate (log intensity, higher = more binding, comparable within an allelic series)"
CATTAGAA,"10.5 upbm affinity estimate (log intensity, higher = more binding, comparable within an allelic series)","11.1 upbm affinity estimate (log intensity, higher = more binding, comparable within an allelic series)","10.4 upbm affinity estimate (log intensity, higher = more binding, comparable within an allelic series)"
AACGATTA,"11.2 upbm affinity estimate (log intensity, higher = more binding, comparable within an allelic series)","12.3 upbm affinity estimate (log intensity, higher = more binding, comparable within an allelic series)","11.3 upbm affinity estimate (log intensity, higher = more binding, comparable within an allelic series)"
CTCGTGGC,"8.11 upbm affinity estimate (log intensity, higher = more binding, comparable within an allelic series)","8.09 upbm affinity estimate (log intensity, higher = more binding, comparable within an allelic series)","8.12 upbm affinity estimate (log intensity, higher = more binding, comparable within an allelic series)"
AGCCCGGA,"8.11 upbm affinity estimate (log intensity, higher = more binding, comparable within an allelic series)","7.92 upbm affinity estimate (log intensity, higher = more binding, comparable within an allelic series)","8.12 upbm affinity estimate (log intensity, higher = more binding, comparable within an allelic series)"
AAATATCT,"9.87 upbm affinity estimate (log intensity, higher = more binding, comparable within an allelic series)","10 upbm affinity estimate (log intensity, higher = more binding, comparable within an allelic series)","9.74 upbm affinity estimate (log intensity, higher = more binding, comparable within an allelic series)"
CCGAGCCC,"8.05 upbm affinity estimate (log intensity, higher = more binding, comparable within an allelic series)","8.08 upbm affinity estimate (log intensity, higher = more binding, comparable within an allelic series)","8.04 upbm affinity estimate (log intensity, higher = more binding, comparable within an allelic series)"
CCATTAGG,"11.7 upbm affinity estimate (log intensity, higher = more binding, comparable within an allelic series)","12.4 upbm affinity estimate (log intensity, higher = more binding, comparable within an allelic series)","11.4 upbm affinity estimate (log intensity, higher = more binding, comparable within an allelic series)"
GTTATTCA,"9.35 upbm affinity estimate (log intensity, higher = more binding, comparable within an allelic series)","9.76 upbm affinity estimate (log intensity, higher = more binding, comparable within an allelic series)","9.4 upbm affinity estimate (log intensity, higher = more binding, comparable within an allelic series)"
CATGGCGG,"7.95 upbm affinity estimate (log intensity, higher = more binding, comparable within an allelic series)","7.8 upbm affinity estimate (log intensity, higher = more binding, comparable within an allelic series)","7.87 upbm affinity estimate (log intensity, higher = more binding, comparable within an allelic series)"
CCCCGTAC,"8.03 upbm affinity estimate (log intensity, higher = more binding, comparable within an allelic series)","8.06 upbm affinity estimate (log intensity, higher = more binding, comparable within an allelic series)","8.02 upbm affinity estimate (log intensity, higher = more binding, comparable within an allelic series)"
CGCATGCG,"8.34 upbm affinity estimate (log intensity, higher = more binding, comparable within an allelic series)","8.73 upbm affinity estimate (log intensity, higher = more binding, comparable within an allelic series)","8.4 upbm affinity estimate (log intensity, higher = more binding, comparable within an allelic series)"
GCCGGCAC,"7.98 upbm affinity estimate (log intensity, higher = more binding, comparable within an allelic series)","7.91 upbm affinity estimate (log intensity, higher = more binding, comparable within an allelic series)","7.98 upbm affinity estimate (log intensity, higher = more binding, comparable within an allelic series)"
AGCCCGAA,"8.34 upbm affinity estimate (log intensity, higher = more binding, comparable within an allelic series)","8.32 upbm affinity estimate (log intensity, higher = more binding, comparable within an allelic series)","8.13 upbm affinity estimate (log intensity, higher = more binding, comparable within an allelic series)"
GCTAAATA,"10.1 upbm affinity estimate (log intensity, higher = more binding, comparable within an allelic series)","10.6 upbm affinity estimate (log intensity, higher = more binding, comparable within an allelic series)","10 upbm affinity estimate (log intensity, higher = more binding, comparable within an allelic series)"
